# Compounds without any hit were thinned out: in the full panel of roughly 79,000, 15% have a hit. A number with no mark means an inactive call. Active and inactive are the calls of the source. Cut-off read from the data, not from the text of the source: active = growth inhibition above about 70%; inactive = the rest.
# Legend:
# [1] = NCI Yeast Anticancer Drug Screen. Data for the rad50 strain (AID 155);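 note: 0% = growth of vehicle-only cultures of the same strain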; details: S. cerevisiae rad50 strain growth inhibition; at 50.0 µM; stronger effect = higher value
# Outline: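 Genetically altered yeast (DNA repair pathway); compound treatment; growth inhibition vs vehicle ctrl.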
# [2] = NCI Yeast Anticancer Drug Screen. Data for the mec2-1 strain (AID 157); details: S. cerevisiae mec2-1 strain, at 50.0 µM, stronger effect = higher value
# Outline: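 Yeast mec2-1 mutant treated with compound. Readout: growth inhibition vs vehicle controls.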
# [3] = NCI Yeast Anticancer Drug Screen. Data for the sgs1 mgt1 strain (AID 161);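 note: 0% = growth of cultures given vehicle only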; details: S. cerevisiae sgs1 mgt1 strain, at 50.0 µM, stronger effect = higher value
# Outline: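 Genetically altered yeast, compound exposure, growth inhibition relative to vehicle.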
# [4] = NCI Yeast Anticancer Drug Screen. Data for the cln2 rad14 strain (AID 165);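 note: 0% = growth equal to vehicle treated cultures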; details: S. cerevisiae cln2 rad14 strain, at 50.0 µM, stronger effect = higher value
# Outline: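 cln2 rad14 yeast strain; compound exposure; growth inhibition read vs vehicle controls.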
# [5] = NCI Yeast Anticancer Drug Screen. Data for the bub3 strain (AID 167); details: S. cerevisiae bub3 mutant strain, at 50.0 µM, stronger effect = higher value
# Outline: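 Yeast carrying a defined mutation is treated with each compound, and growth is compared with that of vehicle-exposed cells to give inhibition.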
# [6] = NCI Yeast Anticancer Drug Screen. Data for the mlh1 rad18 strain (AID 175); details: S. cerevisiae mlh1 rad18 strain growth inhibition; at 50.0 µM; stronger effect = higher value
# Outline: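 Yeast w/ defined DNA-repair lesions; compound exposure; growth vs vehicle controls → % inhibition.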
Structure (SMILES),growth inhibition [1],growth inhibition [2],growth inhibition [3],growth inhibition [4],growth inhibition [5],growth inhibition [6]
Nc1c(-c2ccccc2[N+](=O)[O-])nc2ccccn12,-16.1%,-43.5%,-49.3%,-2.15%,-19.2%,-21.1%
CCOC(=O)C1=C(C(=O)c2ccccc2)C(c2ccc([N+](=O)[O-])cc2)C(C(=O)c2ccccc2)=C(C(=O)OCC)N1,-6.5%,1.6%,-4%,14.2%,-10.9%,7.5%
[O-][N+]1=CCCC1,4.4%,-13.9%,-0.65%,-5.5%,-0.2%,-16.4%
O=C(c1ccccc1)C1CC2C=CC1C2 (stereo unspecified),4.3%,-8.25%,2.4%,36.9%,-0.7%,17.2%
COc1cc(/C=C2\C=Cc3ccccc32)ccc1N(C)C,5.45%,-13.2%,-6.85%,-54.4%,3.8%,-15.5%
CN1C(C)(C)CC(O)(C(O)(c2ccccc2)c2ccccc2)CC1(C)C,10.4%,-9.35%,-14.6%,-14%,-11.2%,3.7%
CC(NC(=O)C(N)CCC(=O)O)C(=O)NCP(=O)(O)O (stereo unspecified),-13.1%,-49%,0.35%,26.4%,4.25%,8%
O=c1[nH]nc(-c2ccccc2)n1/N=C\c1ccccc1,-33.1%,-10.3%,-15.6%,-26.1%,6.15%,-26%
COC(=O)C(=O)C(C(=O)C1=NS(=O)(=O)c2cc(S(N)(=O)=O)c(Cl)cc2N1)c1nc2ccc(C(=O)c3ccccc3)cc2[nH]c1=O (stereo unspecified),-9.7%,-18.1%,-18%,6%,-19.9%,-19.2%
CCC1C(OC)=CC2(CC)CC1(OC)OC2=O (stereo unspecified),-4.75%,-0.3%,-1.2%,-2.45%,7.45%,-3.35%
SCc1ccc(CS)s1,4.65%,-1.75%,-1.65%,17.8%,23.2%,-4.3%
CCCc1cc(=O)n(CCCc2ccccc2)c(=O)[nH]1,-3.85%,1.25%,13.4%,-7.75%,15.2%,18.4%
C=CCNC(=O)C[n+]1cccc(C(=O)Nc2ccccc2)c1,1.65%,-18.2%,5.4%,23.2%,5.95%,-0.95%
CCc1nn2c(=O)nc(Oc3ccccc3)nc2s1,-5.55%,8.85%,2%,2.55%,14.6%,23.4%
CCOC(=O)C(=O)C(C(=O)c1ccccn1)c1nc2n(c1O)C(=N)N=N2 (stereo unspecified),-4.1%,4.4%,-3.1%,-0.25%,-5.35%,5.3%
O=C(CO)CC(=O)CCC(=O)Nc1cccc([N+](=O)[O-])c1,-4.7%,21.5%,0%,42.8%,-12.3%,-4.35%
CCOc1ccccc1C(=O)OCCCc1ccccc1,-1%,9.15%,7.1%,-2.25%,25.2%,15.4%
CC(=O)Nc1cc(CN2CCCCC2)c(O)c2ncccc12,-8.65%,-21.4%,-38.3%,-36%,-35.1%,-8.05%
Cc1c(C(=O)O)n2cnnc2c2ccccc12,22.8%,4%,-38.1%,11.9%,-15.8%,1.5%
O=c1c(-c2ccccc2)nc2ccccc2n1CC1CCCN2CCCC[C@H]12 (stereo partly specified),3.9%,-10%,18.3%,-38.9%,22.7%,19.4%
CC(=C\C=N\N(C)c1ccccc1)/C=C1\Cc2ccccc2C1=O,-8.7%,2.2%,-19.1%,14%,-2.8%,-9.65%

Structure (SMILES),growth inhibition [1],growth inhibition [2],growth inhibition [3],growth inhibition [4],growth inhibition [5],growth inhibition [6]
NC12CC3CC(C1)CC(Cl)(C3)C2,-12.6%,-26.9%,-32.4%,-3.5%,-35.9%,4.1%
C/C(=N\NC(N)=S)c1cc(C)c(C)cc1C,34.3%,5.55%,50%,17.2%,-7.95%,65.8%
COc1ccc(NC(=O)Nc2cc(C(F)(F)F)ccc2Cl)cc1,14.6%,16.6%,5.9%,-26.1%,2.5%,-9.65%
CCC(=O)NC1CCCCC1,8.6%,3.5%,19.2%,-15.3%,-13.9%,1.4%
CCCCCCC(N)(CCCCCC)C(=O)Nn1c(C)ccc1C,45%,13.1%,9.8%,-20.6%,4.25%,31.2%
O=C1c2ccccc2CN(C(=Nc2ccccc2)Nc2ccccc2)c2ccccc21,15.1%,2.95%,-0.55%,-25.7%,-0.7%,14.9%
O=C(N/N=C/c1ccccc1[O-])c1ccccc1O.O=C(N/N=C/c1ccccc1[O-])c1ccccc1O.[Fe+2],6.45%,-10.1%,-1.5%,19.3%,-19.6%,9.5%
CC1CCC(C)C(O)C1 (stereo unspecified),-21.9%,-22.3%,-19.1%,23.1%,-27.8%,3.25%
CCOc1cc(/C=N\NC(=S)N/N=C/c2ccc(O)c(OCC)c2)ccc1O,-15.2%,-0.75%,-4.35%,1.55%,-6.65%,29.9%
CC(=O)NC1C(OC(C)=O)OC(COC(c2ccccc2)(c2ccccc2)c2ccccc2)C(O)C1OC(C)=O (stereo unspecified),63.9%,47.5%,5%,41.2%,47.2%,44%
CCCCOP(=O)(Cc1ccc(Cl)cc1Cl)OCCCC,99.5% (active),99.7% (active),99.5% (active),99% (active),99.4% (active),99.5% (active)
CCCCCC(=O)OCCN(C)C,-7.15%,-24.2%,-4.45%,21.1%,-13.5%,24.9%
CC1C(OC(=O)CCl)CCC2C1(C)CCC1C2(C)CCC2(C)C3CC(C)(C)CCC3(C)CCC12C (stereo unspecified),-13.2%,1%,-1.85%,-12.2%,2.15%,-10.2%
CCCCOC(=O)CNC(=O)OC/C=C/C#CC#C/C=C/COC(=O)NCC(=O)OCCCC,-20.2%,-35.8%,-24.4%,-17.9%,0.3%,-19.9%
Cc1nn(C(=O)c2ccccn2)c(-c2ccccc2)c1N=Nc1ccc(S(=O)(=O)Nc2ncccn2)cc1,26.4%,-6%,17.9%,12.5%,1.5%,40.4%
CCCCCCCCCCC(=O)OCC,-30.2%,0.65%,-21.4%,-1.85%,1.2%,-32.8%
CCC(C)(O)c1cnc(CC(C)C)c(=O)n1O (stereo unspecified),55.5%,32.9%,43.3%,38.7%,38.4%,52.2%
O=[N+]([O-])c1ccc(-c2nc3ccncc3[nH]2)cc1,-22.6%,-7.4%,-15.2%,-21.6%,-6.85%,-12.6%
O=C(/C=C\c1ccccc1)C(C(=O)/C=C/c1ccccc1)C(=O)c1ccccc1 (stereo unspecified),-1.5%,-3.05%,3.15%,14.9%,-1.25%,32.8%
COc1cc(OC)c(C(=O)/C=C/c2ccccc2)c(O)c1OC,24.8%,-7.8%,20.9%,-45.2%,-15.1%,30.6%

# From PubChem BioAssay (NCI)
